As usually defined, the AC50 is the concentration at which the activity in the assay is half-maximal.

This is an account of results in PubChem BioAssay (EPA / NIEHS).

Assay [1] in a line: ATG_GLI_CIS: Attagene CIS-FACTORIAL HepG2 Assay for human Zinc Finger Protein GLI1 (AID 2282945). The conditions noted are these: HepG2, Attagene cis-factorial reporter mRNA, GLI element; actives raise or lower the signal. The procedure, abridged:
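Bidirectional curve fits relative to DMSO, using reporter mRNA levels from RT-PCR plus capillary electrophoresis. Cells were HepG2 transiently carrying cis-regulated reporter constructs, harvested 24 h after dosing.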

In assay [2] the target is Bile acid receptor (Homo sapiens) (UniProt Q96RI1). In words: ATG_IR1_CIS: Attagene CIS-FACTORIAL HepG2 Assay for human Nuclear Receptor Subfamily 1 Group H Member 4 (NR1H4), IR1 submotif (AID 2282946). The conditions noted are these: IR1 reporter transcription, actives raise or lower the signal. The procedure, abridged:
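HepG2 cells transiently transfected with multiplexed cis-element reporter units read endogenous transcription factor activity. After 24 h compound exposure, reporter mRNA was quantified by RT-PCR, fluorescent labelling, HpaI digestion and capillary electrophoresis; bidirectional fitting versus DMSO baseline.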

Assay [3] can be described thus: ATG_GRE_CIS: Attagene CIS-FACTORIAL HepG2 Assay for human Glucocorticoid Response Elements (GRE) (AID 2282947). The conditions noted are these: HepG2 GRE cis-reporter, Attagene multiplex mRNA; actives raise or lower the signal. An outline of the steps: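 Multiplexed cis-reporter mRNA induction, HepG2, 24 h post-dose. RT-PCR, FAM-labelled, HpaI-digested amplicons by CE. Bidirectional fit vs DMSO.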

Assay [4] in a line: ATG_ISRE_CIS: Attagene CIS-FACTORIAL HepG2 Assay for human Interferon Regulatory Factor 1 (IRF1) binding to an Interferon-Stimulated Response Element (ISRE) (AID 2282948). The settings on record: HepG2 ISRE cis-reporter (Attagene), mRNA transcription readout; actives raise or lower the signal. The procedure, abridged: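 Signal reflects induction or loss of ISRE-linked reporter mRNA in transiently transfected HepG2 cells after a 24 h treatment, detected by fluorescent RT-PCR fragments on capillary electrophoresis and normalised to DMSO.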

Assay [5] is described as follows: ATG_M_06_CIS: Attagene CIS-FACTORIAL HepG2 Assay for M06 Transcription Factor (Internal Marker) (AID 2282950). The settings on record: HepG2 Attagene CIS-FACTORIAL M06 internal marker reporter; actives raise or lower the signal. An outline of the steps: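 Measured 24 h post-dosing in transiently transfected HepG2 cells, this internal-marker endpoint reports reporter mRNA via RT-PCR with fluorescent primer extension and capillary electrophoresis. DMSO served as negative control and baseline for bidirectional fitting.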

Assay [6] addresses Hypoxia-inducible factor 1-alpha (Homo sapiens) (UniProt Q16665). In words: ATG_HIF1a_CIS: Attagene CIS-FACTORIAL HepG2 Assay for human Hypoxia Inducible Factor 1 (HIF1A) (AID 2282951). The settings on record: HepG2 Attagene cis-factorial HIF1a reporter transcription; actives raise or lower the signal. The procedure, abridged: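 Activity is fitted in both directions relative to DMSO. Reporter transcripts are read by RT-PCR, fluorescent primer extension and capillary electrophoresis after 24 h chemical treatment. The cells are HepG2 carrying transiently transfected cis-element-driven reporter units responding to endogenous factors.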

For assay [7], the target named is Hepatocyte nuclear factor 6 (Homo sapiens) (UniProt Q9UBC0). In words: ATG_HNF6_CIS: Attagene CIS-FACTORIAL HepG2 Assay for human Hepatocyte Nuclear Factor 6 (HNF6) (AID 2282952). The settings on record: HepG2 Attagene cis-factorial HNF6 reporter transcription; actives raise or lower the signal. An outline of the steps:
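Endogenous factor activity read in transiently transfected HepG2 via promoter-regulated reporter transcripts. RNA harvested 24 h post-dosing, reverse-transcribed, PCR-amplified, FAM-labelled, HpaI-digested and resolved by capillary electrophoresis; fitted in both directions against DMSO.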

The target of assay [8] is Heat shock factor protein 1 (Homo sapiens) (UniProt Q00613). In words: ATG_HSE_CIS: Attagene CIS-FACTORIAL HepG2 Assay for human Heat Shock Transcription Factor 1 (HSE) (AID 2282953). The conditions noted are these: HepG2 HSE cis-reporter, Attagene RNA transcription; actives raise or lower the signal. An outline of the steps:
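Reporter mRNA induction in HepG2 is measured 24 h after dosing, using transiently transfected multiplexed cis-regulated reporter units. Signal comes from capillary electrophoresis of labelled RT-PCR products, with DMSO as negative control.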

Assay [9] in a line: ATG_MRE_CIS: Attagene CIS-FACTORIAL HepG2 Assay for human Metal Responsive Element (MRE) (AID 2282954). The conditions noted are these: HepG2 MRE cis-reporter transcription, Attagene multiplex; actives raise or lower the signal. An outline of the steps:
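Multiplexed cis-reporter assay in human HepG2 liver cells, 24 h incubation with test chemical. Reporter transcripts measured by RT-PCR and capillary electrophoresis; values from bidirectional curve fitting versus DMSO.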

A short description of assay [10]: ATG_M_32_CIS: Attagene CIS-FACTORIAL HepG2 Assay for M32 Transcription Factor (Internal Marker) (AID 2282949).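 Note: background control marker of the multiplexed CIS panel rather than a real target.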 The settings on record: HepG2 Attagene cis-factorial M32 reporter, mRNA; actives raise or lower the signal. The procedure, abridged: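 Using DMSO as baseline, bidirectional curve fits were applied to reporter mRNA signals. These came from transiently transfected HepG2 cells exposed for 24 h, with RNA analysed by RT-PCR, FAM primer extension, HpaI digestion and CE.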

The structures appear in SMILES notation. Values joined by “and” are separate entries in the source; they are usually repeats but may differ in a detail not shown here. Equal entries are not always repeated. Some structures have more than one record in an assay (separate samples or runs), and their calls can disagree. Active and inactive are the calls of the source. Rule for the calls: active = hit-call score of the fitted dose curve at least 0.9, where 1 is the maximum; inactive = score below 0.9.

Chain of Bile acid receptor (Homo sapiens) (Q96RI1 whole entry, looked up): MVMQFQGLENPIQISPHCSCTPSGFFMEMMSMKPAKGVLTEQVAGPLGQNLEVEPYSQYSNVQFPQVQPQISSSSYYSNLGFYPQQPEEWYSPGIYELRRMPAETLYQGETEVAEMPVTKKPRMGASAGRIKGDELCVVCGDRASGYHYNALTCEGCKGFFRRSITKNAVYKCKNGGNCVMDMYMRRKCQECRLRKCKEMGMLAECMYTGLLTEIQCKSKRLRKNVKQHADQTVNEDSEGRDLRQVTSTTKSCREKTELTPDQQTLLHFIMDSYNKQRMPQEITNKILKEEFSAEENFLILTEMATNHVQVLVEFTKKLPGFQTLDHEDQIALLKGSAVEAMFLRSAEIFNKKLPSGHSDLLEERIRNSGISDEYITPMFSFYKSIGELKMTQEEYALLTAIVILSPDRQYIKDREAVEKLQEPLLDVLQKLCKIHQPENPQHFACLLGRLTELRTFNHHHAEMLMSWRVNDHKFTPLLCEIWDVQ
Chain of Hypoxia-inducible factor 1-alpha (Homo sapiens) (Q16665 whole entry, looked up): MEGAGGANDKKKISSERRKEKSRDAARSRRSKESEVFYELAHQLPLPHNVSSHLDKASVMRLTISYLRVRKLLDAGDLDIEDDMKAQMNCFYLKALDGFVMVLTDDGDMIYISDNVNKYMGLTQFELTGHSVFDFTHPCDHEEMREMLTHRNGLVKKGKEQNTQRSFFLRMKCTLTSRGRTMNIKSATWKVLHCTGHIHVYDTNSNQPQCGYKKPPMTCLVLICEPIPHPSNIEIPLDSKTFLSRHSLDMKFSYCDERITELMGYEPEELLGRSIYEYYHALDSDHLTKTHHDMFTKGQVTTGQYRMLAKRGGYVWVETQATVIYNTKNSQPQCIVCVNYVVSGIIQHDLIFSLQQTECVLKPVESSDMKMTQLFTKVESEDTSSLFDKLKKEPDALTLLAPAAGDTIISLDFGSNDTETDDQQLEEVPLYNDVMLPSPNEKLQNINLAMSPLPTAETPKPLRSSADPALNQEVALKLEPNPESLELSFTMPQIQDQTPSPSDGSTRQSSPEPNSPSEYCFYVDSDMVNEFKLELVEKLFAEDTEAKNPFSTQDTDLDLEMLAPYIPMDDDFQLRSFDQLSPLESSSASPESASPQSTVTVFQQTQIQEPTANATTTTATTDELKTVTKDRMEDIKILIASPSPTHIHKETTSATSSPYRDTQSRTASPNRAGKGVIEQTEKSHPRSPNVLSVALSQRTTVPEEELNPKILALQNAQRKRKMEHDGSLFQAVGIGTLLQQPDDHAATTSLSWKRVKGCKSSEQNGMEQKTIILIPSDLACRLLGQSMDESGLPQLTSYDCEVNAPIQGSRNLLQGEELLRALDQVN
Chain of Heat shock factor protein 1 (Homo sapiens) (Q00613 whole entry, looked up): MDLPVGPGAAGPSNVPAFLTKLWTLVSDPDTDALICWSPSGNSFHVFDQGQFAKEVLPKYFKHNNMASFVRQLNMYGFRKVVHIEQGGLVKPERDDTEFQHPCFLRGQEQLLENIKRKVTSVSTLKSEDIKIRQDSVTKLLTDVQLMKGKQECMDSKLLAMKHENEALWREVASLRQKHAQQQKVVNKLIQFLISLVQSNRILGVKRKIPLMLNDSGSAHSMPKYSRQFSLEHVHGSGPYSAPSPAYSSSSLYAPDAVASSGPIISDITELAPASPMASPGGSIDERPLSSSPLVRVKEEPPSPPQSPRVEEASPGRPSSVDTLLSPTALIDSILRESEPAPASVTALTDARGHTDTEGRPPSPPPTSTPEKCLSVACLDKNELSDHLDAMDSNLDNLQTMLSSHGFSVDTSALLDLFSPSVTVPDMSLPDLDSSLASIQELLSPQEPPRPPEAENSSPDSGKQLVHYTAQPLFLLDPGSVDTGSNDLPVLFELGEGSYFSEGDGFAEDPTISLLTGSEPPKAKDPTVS
Chain of Hepatocyte nuclear factor 6 (Homo sapiens) (Q9UBC0 whole entry, looked up): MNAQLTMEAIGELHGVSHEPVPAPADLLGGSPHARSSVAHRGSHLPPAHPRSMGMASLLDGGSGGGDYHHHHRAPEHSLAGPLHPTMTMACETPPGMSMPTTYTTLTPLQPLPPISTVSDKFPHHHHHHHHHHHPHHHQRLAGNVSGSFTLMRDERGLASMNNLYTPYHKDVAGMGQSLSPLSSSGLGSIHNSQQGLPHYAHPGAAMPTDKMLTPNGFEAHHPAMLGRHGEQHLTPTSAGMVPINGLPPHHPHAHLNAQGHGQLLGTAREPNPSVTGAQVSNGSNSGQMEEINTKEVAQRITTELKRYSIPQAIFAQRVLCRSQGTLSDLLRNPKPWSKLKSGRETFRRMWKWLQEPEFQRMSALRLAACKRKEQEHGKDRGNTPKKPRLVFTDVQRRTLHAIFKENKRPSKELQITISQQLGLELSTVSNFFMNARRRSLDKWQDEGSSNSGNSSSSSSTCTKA

With `CCOC(=O)C(Cl)Cc1cc(-n2nc(C)n(C(F)F)c2=O)c(F)cc1Cl` (centres undefined), the molecule was called inactive in assay [1], in assay [2], in [3], in assay [4], in [5] and in assay [6]. The molecule was classed as inactive in assay [7], in assay [8] and in [9].
Turning to `COP(N)(=O)SC` (centres undefined), the outcome in assay [1], in assay [2], in assay [3], in assay [4], in assay [5] and in assay [6] was inactive. Besides, the result in assay [7], in [8] and in assay [9] was inactive.
On to `CC(C)Oc1cc(-n2nc(C(C)(C)C)oc2=O)c(Cl)cc1Cl`, for which the result in [1], in assay [2], in assay [3], in assay [4], in [5] and in [6] was inactive. Further, in assay [7], the result was inactive. Moreover, the AC50 in assay [8] is 50 µM (active); in assay [9], 25.1 µM (active).
In the case of `C=CC1(C)OC(=O)N(c2cc(Cl)cc(Cl)c2)C1=O` (centres undefined), the result in [1], in assay [2], in [3], in assay [4], in assay [10] and in assay [5] was inactive. The molecule was classed as inactive in [6], in assay [7], in [8] and in [9].
Regarding `Oc1ccccc1-c1ccccc1`, the concentration at half-maximal activity (AC50) in assay [1] was 23 µM (active); in assay [4] it was 68.5 µM (active); in assay [8], 189 µM (active); in [9], 65.7 µM (active). Further, the call in assay [1], in assay [4], in assay [5], in assay [6], in assay [7] and in assay [8] was inactive. Further, the molecule was classed as inactive in [9].
For `CCCC1COC(Cn2cncn2)(c2ccc(Cl)cc2Cl)O1` (centres undefined), the call in [1], in assay [2], in [3], in assay [4], in assay [5] and in assay [6] was inactive. The outcome in assay [7], in assay [8] and in assay [9] was inactive. The AC50 in assay [6] and in [9] was 50 µM (active) in each case.
Take `COC(=O)C=C(C)OP(=O)(OC)OC`: the outcome in assay [1], in [2], in [3], in [4], in assay [10] and in [5] was inactive. The call in assay [6], in assay [7], in [8] and in assay [9] was inactive.
Regarding `CNC(=S)S`, the molecule was classed as inactive in assay [1], in assay [3], in assay [4], in assay [5], in assay [6] and in assay [7]. Also, the molecule was called inactive in assay [8] and in assay [9]. Besides, the AC50 in assay [4] is 73.5 µM (active); in [8], 83 µM (active); in [9], 70.4 µM (active).
In the case of `CO/C=C(/C(=O)OC)c1ccccc1Oc1cc(Oc2ccccc2C#N)ncn1`, the molecule was called inactive in assay [1], in [3], in assay [4], in [10], in assay [5] and in assay [6]. For the same molecule, the outcome in assay [7] and in assay [8] was inactive. The AC50 in assay [8] is 168 µM (active) and 155 µM (active) and 170 µM (active); in assay [9], 50 µM (active) [middle of 6 runs].
As for `COC(=O)N(OC)c1ccccc1COc1ccn(-c2ccc(Cl)cc2)n1`, the result in assay [1], in assay [2], in assay [3], in [4], in assay [5] and in assay [6] was inactive. Also, the molecule was called inactive in [7] and in assay [8]. Besides, the AC50 in assay [9] was 2.65 µM (active).
Consider `CC(C)(C)c1ccc(CSc2cnn(C(C)(C)C)c(=O)c2Cl)cc1`, for which the result in assay [1], in [2], in assay [3], in [5] and in assay [7] was inactive. Besides, the AC50 in assay [4] was 9.92 µM (active); in assay [6], 0.407 µM (active); in assay [8] it was 21.8 µM (active); in assay [9] it was 7.83 µM (active).
Take `CCNc1nc(Cl)nc(NC(C)C)n1`: the result in assay [1], in assay [3], in [4], in assay [10], in assay [5] and in assay [6] was inactive. In addition, the molecule was called inactive in assay [7], in assay [8] and in assay [9].
`CCON=C(CC)C1=C(O)CC(c2c(C)cc(C)cc2C)CC1=O` (centres undefined): the result in assay [1], in assay [2], in assay [3], in assay [4], in assay [5] and in assay [6] was inactive. Also, the molecule was classed as inactive in assay [7], in assay [8] and in assay [9].
`Cc1c(F)c(F)c(COC(=O)C2C(/C=C(\Cl)C(F)(F)F)C2(C)C)c(F)c1F` (centres undefined): the call in assay [1], in assay [2], in [3], in assay [4], in assay [5] and in assay [6] was inactive. Moreover, the result in [7], in assay [8] and in assay [9] was inactive.
Regarding `CC(Oc1ccc(Cl)cc1Cl)C(=O)O` (centres undefined), the molecule was classed as inactive in assay [1], in assay [2], in assay [3], in assay [4], in assay [5] and in assay [6]. In addition, the molecule was classed as inactive in assay [7], in assay [8] and in assay [9].
Turning to `O=C(O)c1nc(Cl)ccc1Cl`, the outcome in assay [1], in assay [3], in assay [4], in assay [5], in assay [6] and in [7] was inactive. The molecule was called inactive in assay [8] and in [9].
`OC(c1ccc(Cl)cc1)(c1cncnc1)c1ccccc1Cl` (centres undefined): the result in assay [1], in assay [3], in assay [4], in assay [5], in assay [6] and in assay [7] was inactive. The result in assay [8] and in [9] was inactive. Besides, the AC50 in assay [3] is 0.622 µM (active); in assay [8] it was 69 µM (active); in assay [9], 70.8 µM (active).
As to `CCOc1cc(Oc2ccc(C(F)(F)F)cc2Cl)ccc1[N+](=O)[O-]`, the call in assay [1], in assay [2], in [3], in [4], in assay [5] and in assay [6] was inactive. Moreover, the molecule was called inactive in assay [7] and in [8]. Moreover, in assay [9], the AC50 was 22 µM (active).
`C=CCC1=C(C)[C@@H](OC(=O)[C@@H]2[C@@H](C=C(C)C)C2(C)C)CC1=O`: the molecule was classed as inactive in assay [1], in [2], in assay [3], in assay [4], in assay [5] and in assay [6]. Further, the result in [7] and in assay [8] was inactive. Besides, the concentration at half-maximal activity (AC50) in assay [9] was 5.26 µM (active).
Consider `Fc1ccc(Oc2ccnc3cc(Cl)cc(Cl)c23)cc1`, for which the molecule was called inactive in assay [1], in [2], in assay [3], in assay [4], in assay [5] and in assay [6]. Moreover, the result in assay [7], in assay [8] and in [9] was inactive.
Turning to `O=C(Nc1ccccc1)Nc1ccnc(Cl)c1`, the outcome in assay [1], in assay [2], in assay [3], in [4], in assay [5] and in [6] was inactive. Also, the result in [7] and in assay [8] was inactive. The half-maximal activity concentration (AC50) in assay [9] was 37 µM (active).
